Laboratory results published in PubChem BioAssay (NCI).
Compounds without any hit were thinned out: in the full panel of roughly 79,000, 15% have a hit. Active and inactive are the calls of the source. Cut-off read from the data, not from the text of the source: active = growth inhibition above about 70%; inactive = the rest.

Columns and labels:
[1] = NCI Yeast Anticancer Drug Screen. Data for the mec2-1 strain (AID 157); details: S. cerevisiae mec2-1 strain, hits give high values
Method in brief: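 Readout is yeast growth inhibition, normalised to vehicle-treated controls, in the mec2-1 strain exposed to compound.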

[2] = NCI Yeast Anticancer Drug Screen. Data for the rad14 strain (AID 159);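 note: 0% = growth of vehicle-treated control cultures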; details: S. cerevisiae rad14 strain growth inhibition, hits give high values
Method in brief: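 Vehicle-treated cultures served as the baseline for growth inhibition of a DNA repair-mutant yeast strain exposed to each compound.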

[3] = NCI Yeast Anticancer Drug Screen. Data for the sgs1 mgt1 strain (AID 161);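 note: 0% = growth of cultures given vehicle only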; details: S. cerevisiae sgs1 mgt1 strain, hits give high values
Method in brief: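 Compounds are added to genetically altered yeast, and growth is compared with cultures given vehicle alone to give percent inhibition.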

[4] = NCI Yeast Anticancer Drug Screen. Data for the CLN2oe strain (AID 163);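 note: 0% = growth of vehicle-only control cultures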; details: S. cerevisiae CLN2oe strain, hits give high values
Method in brief: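 Values reflect how much compound exposure reduced yeast growth, referenced to vehicle-exposed cells. Assay organism is a strain with a defined genetic change affecting cell-cycle control.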

[5] = NCI Yeast Anticancer Drug Screen. Data for the cln2 rad14 strain (AID 165);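 note: 0% = growth equal to vehicle treated cultures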; details: S. cerevisiae cln2 rad14 strain, hits give high values
Method in brief: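 Relative to vehicle controls, growth inhibition of compound-treated cln2 rad14 yeast was recorded.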

[6] = NCI Yeast Anticancer Drug Screen. Data for the bub3 strain (AID 167); details: S. cerevisiae bub3 mutant strain, hits give high values
Method in brief: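 Inhibition values come from growth of compound-treated mutant yeast normalised to vehicle-treated controls.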

[7] = NCI Yeast Anticancer Drug Screen. Data for the wt2 strain (AID 169);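 note: 0% = growth of vehicle-treated yeast cultures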; details: S. cerevisiae wt2 strain growth inhibition, hits give high values
Method in brief: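 Values express reduction in yeast growth under compound treatment, referenced to vehicle-treated cells.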

[8] = NCI Yeast Anticancer Drug Screen. Data for the mlh1 strain (AID 171);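 note: 0% = growth of vehicle-treated control cultures of the same strain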; details: S. cerevisiae mlh1 strain growth inhibition, hits give high values
Method in brief: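 Steps: expose the defined-mutant yeast strain to compound; expose a parallel culture to vehicle; measure growth; express compound effect as inhibition relative to the vehicle culture.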

[9] = NCI Yeast Anticancer Drug Screen. Data for the sgs1 strain (AID 173);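 note: 0% = growth of vehicle-only control cultures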; details: S. cerevisiae sgs1 mutant, hits give high values
Method in brief: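 Treat defined-mutant yeast with compound; measure growth; calculate inhibition relative to vehicle-treated cells.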

[10] = NCI Yeast Anticancer Drug Screen. Data for the mlh1 rad18 strain (AID 175); details: S. cerevisiae mlh1 rad18 strain growth inhibition, hits give high values
Method in brief: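 Test agents were incubated with a yeast strain of defined genotype (DNA damage repair defect). Inhibition of growth was derived by comparison with vehicle-exposed cultures.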

[11] = NCI Yeast Anticancer Drug Screen. Data for the rad18 strain (AID 177); details: S. cerevisiae rad18 mutant growth inhibition, hits give high values
Method in brief: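 A genetically defined yeast mutant impaired in DNA damage repair was treated with test compounds, then its growth was measured against cultures receiving vehicle alone.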

[12] = NCI Yeast Anticancer Drug Screen. Data for the rad52 strain (AID 147);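 note: 0% = growth of vehicle-treated control cultures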; details: S. cerevisiae rad52 mutant growth inhibition, hits give high values
Method in brief: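 Screen used a yeast mutant impaired in DNA repair. After compound exposure, growth was measured. Values reflect inhibition compared with vehicle-treated cells.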

[13] = NCI Yeast Anticancer Drug Screen. Data for the wt1 strain (AID 149);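 note: 0% = growth of vehicle-treated wt1 cultures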; details: S. cerevisiae wt1 strain (SPY 50644) growth inhibition, hits give high values
Method in brief: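 Vehicle-normalised growth inhibition; strain wt1; compound exposure.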

[14] = NCI Yeast Anticancer Drug Screen. Data for the rad50EPP+ strain (AID 151);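 note: 0% = growth of vehicle-treated control cultures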; details: S. cerevisiae rad50 mutant strain, hits give high values
Method in brief: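 Exposing the rad50EPP+ strain to each compound, growth was compared with vehicle-only cultures to give inhibition.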

[15] = NCI Yeast Anticancer Drug Screen. Data for the rad50 strain (AID 155);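 note: 0% = growth of vehicle-only cultures of the same strain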; details: S. cerevisiae rad50 strain growth inhibition, hits give high values
Method in brief: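 A DNA repair-deficient yeast mutant serves as the test organism; compound-induced growth inhibition is calculated against vehicle-treated cells.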

[16] = NCI Yeast Anticancer Drug Screen. Data for the mgt1 strain (AID 153); details: S. cerevisiae mgt1 mutant growth inhibition, hits give high values
Method in brief: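 Genetically defined yeast (mgt1) treated with compound; inhibition of growth expressed against vehicle-treated controls.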

[17] = at 5.0 µM (retest, dose inferred, filed as 0.5)
[18] = at 50.0 µM (retest, dose inferred, filed as 5.0)

Measured: growth inhibition

O=[N+]([O-])C(=C(Sc1ccccc1)Sc1ccccc1)C(Cl)=C(Cl)Cl
inactive: [1]; at 100.0 µM 46% | [2]; at 1.2 µM 4% | [2]; at 3.7 µM 7% | [2]; at 11.0 µM 19% | [2]; at 33.0 µM 27% | [2]; at 100.0 µM 28% | [3]; [17] 2% | [3]; [18] 53% | [3]; at 50.0 µM 62.6% | [4]; at 1.2 µM 4% | [4]; at 3.7 µM 16% | [4]; at 11.0 µM 26% | [4]; at 33.0 µM 37% | [4]; at 100.0 µM 32% | [5]; [17] 44% | [5]; [18] 33% | [5]; at 50.0 µM 32.8% | [6]; at 1.2 µM 6% | [6]; at 3.7 µM 18% | [6]; [17] -1% | [6]; at 11.0 µM 33% | [6]; at 33.0 µM 45% | [6]; [18] 59% | [6]; at 50.0 µM 60.2% | [6]; at 100.0 µM 50% | [7]; at 1.2 µM 1% | [7]; at 3.7 µM 15% | [7]; at 11.0 µM 39% | [7]; at 33.0 µM 59% | [8]; at 1.2 µM 8% | [8]; at 3.7 µM 19% | [8]; at 11.0 µM 40% | [8]; at 33.0 µM 60% | [9]; at 1.2 µM 13% | [9]; at 3.7 µM 24% | [9]; at 11.0 µM 58% | [10]; [17] 12% | [10]; at 50.0 µM 59.5% | [11]; at 1.2 µM 15% | [11]; at 3.7 µM 43% | [11]; at 11.0 µM 66%
active: [7]; at 100.0 µM 73% | [8]; at 100.0 µM 74% | [9]; at 33.0 µM 76% | [9]; at 100.0 µM 78% | [10]; [18] 71% | [11]; at 33.0 µM 76% | [11]; at 100.0 µM 74%

CC[C@@]1(O)C(=O)OCc2c1cc1n(c2=O)Cc2cc3c(N)cccc3nc2-1
active: [12]; at 3.7 µM 79% | [12]; at 11.0 µM 85% | [12]; at 33.0 µM 82% | [12]; at 100.0 µM 75% | [15]; at 1.2 µM 70% | [15]; at 3.7 µM 87% | [15]; [17] 81% | [15]; at 11.0 µM 88% | [15]; at 33.0 µM 86% | [15]; [18] 84% | [15]; at 50.0 µM 88% | [15]; at 100.0 µM 83%
inactive: [12]; at 1.2 µM 54% | [13]; at 1.2 µM 22% | [13]; at 3.7 µM 13% | [13]; at 11.0 µM 7% | [13]; at 33.0 µM 8% | [13]; at 100.0 µM -1% | [14]; at 1.2 µM 13% | [14]; at 3.7 µM 30% | [14]; at 11.0 µM 53% | [14]; at 33.0 µM 54% | [14]; at 100.0 µM 52% | [1]; at 1.2 µM -7% | [1]; at 3.7 µM -1% | [1]; [17] 2% | [1]; at 11.0 µM 18% | [1]; at 33.0 µM 23% | [1]; [18] 5% | [1]; at 50.0 µM 36.7% | [1]; at 100.0 µM 30% | [2]; at 1.2 µM -20% | [2]; at 3.7 µM -29% | [2]; at 11.0 µM -25% | [2]; at 33.0 µM -24% | [2]; at 100.0 µM -33% | [3]; [17] 1% | [3]; [18] 14% | [3]; at 50.0 µM 19.9% | [4]; at 1.2 µM 25% | [4]; at 3.7 µM 23% | [4]; at 11.0 µM 25% | [4]; at 33.0 µM 22% | [4]; at 100.0 µM 13% | [5]; [17] 35% | [5]; [18] -11% | [5]; at 50.0 µM -8.35% | [6]; at 1.2 µM -28% | [6]; at 3.7 µM -32% | [6]; [17] -1% | [6]; at 11.0 µM -26% | [6]; at 33.0 µM -7% | [6]; [18] 1% | [6]; at 50.0 µM -0.65% | [6]; at 100.0 µM -30% | [7]; at 1.2 µM -16% | [7]; at 3.7 µM -9% | [7]; at 11.0 µM -8% | [7]; at 33.0 µM -3% | [7]; at 100.0 µM -16% | [9]; at 1.2 µM 0% | [9]; at 3.7 µM -2% | [9]; at 11.0 µM 5% | [9]; at 33.0 µM 5% | [9]; at 100.0 µM 8% | [10]; [17] -6% | [10]; [18] 1% | [10]; at 50.0 µM 5.1%

Cc1ccc(N)c(S)c1
active: [12]; at 33.0 µM 88% | [12]; at 100.0 µM 97% | [13]; at 33.0 µM 75% | [13]; at 100.0 µM 99% | [16]; at 33.0 µM 98% | [16]; at 100.0 µM 99% | [15]; at 33.0 µM 91% | [15]; [18] 77% | [15]; at 100.0 µM 94% | [1]; at 33.0 µM 96% | [1]; [18] 75% | [1]; at 100.0 µM 98% | [2]; at 100.0 µM 96% | [3]; at 50.0 µM 80.3% | [4]; at 33.0 µM 93% | [4]; at 100.0 µM 99% | [6]; at 33.0 µM 98% | [6]; [18] 92% | [6]; at 50.0 µM 81.5% | [6]; at 100.0 µM 98% | [8]; at 33.0 µM 98% | [8]; at 100.0 µM 97% | [9]; at 33.0 µM 98% | [9]; at 100.0 µM 98% | [10]; [18] 95% | [10]; at 50.0 µM 92.2% | [11]; at 100.0 µM 90%
inactive: [12]; at 1.2 µM -56% | [12]; at 3.7 µM -52% | [12]; at 11.0 µM -12% | [13]; at 1.2 µM -23% | [13]; at 3.7 µM -29% | [13]; at 11.0 µM -19% | [16]; at 1.2 µM -11% | [16]; at 3.7 µM -13% | [16]; at 11.0 µM 15% | [15]; at 1.2 µM -34% | [15]; at 3.7 µM -27% | [15]; [17] 1% | [15]; at 11.0 µM -4% | [15]; at 50.0 µM 10.4% | [1]; at 1.2 µM -24% | [1]; at 3.7 µM -15% | [1]; [17] -19% | [1]; at 11.0 µM -9% | [1]; at 50.0 µM 36.3% | [2]; at 1.2 µM -43% | [2]; at 3.7 µM -36% | [2]; at 11.0 µM -22% | [2]; at 33.0 µM 55% | [3]; [17] -1% | [3]; [18] 36% | [4]; at 1.2 µM -15% | [4]; at 3.7 µM -3% | [4]; at 11.0 µM 13% | [5]; [17] 35% | [5]; [18] 63% | [5]; at 50.0 µM -1.5% | [6]; at 1.2 µM -35% | [6]; at 3.7 µM -11% | [6]; [17] 15% | [6]; at 11.0 µM 48% | [8]; at 1.2 µM -19% | [8]; at 3.7 µM -3% | [8]; at 11.0 µM 26% | [9]; at 1.2 µM -29% | [9]; at 3.7 µM -34% | [9]; at 11.0 µM 14% | [10]; [17] 20% | [11]; at 1.2 µM -48% | [11]; at 3.7 µM -37% | [11]; at 11.0 µM -22% | [11]; at 33.0 µM 42%
